From PubChem BioAssay AID1006 (Sanford-Burnham Center for Chemical Genomics, 2008)
Out of some 200,000 compounds screened, about 3,000 (1.5%) were called active. Shown is part of a subset that was picked to be rich in actives. Values without a mark were called inactive.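 How the source made its calls: active means inhibition above about 50% when tested at 10 µM (limit read from the data); inactive means the rest.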

molecular target: Luciferin 4-monooxygenase (Photinus pyralis) (UniProt P08659); assay: firefly luciferase enzyme inhibitors, primary screen, artefact control for luciferase-based inhibitor screens, biochemical, luminescence, ATPLite (AID 1006); conditions: 10 min, at 10 µM, stronger effect = higher value
Sequence (P08659 whole entry, looked up): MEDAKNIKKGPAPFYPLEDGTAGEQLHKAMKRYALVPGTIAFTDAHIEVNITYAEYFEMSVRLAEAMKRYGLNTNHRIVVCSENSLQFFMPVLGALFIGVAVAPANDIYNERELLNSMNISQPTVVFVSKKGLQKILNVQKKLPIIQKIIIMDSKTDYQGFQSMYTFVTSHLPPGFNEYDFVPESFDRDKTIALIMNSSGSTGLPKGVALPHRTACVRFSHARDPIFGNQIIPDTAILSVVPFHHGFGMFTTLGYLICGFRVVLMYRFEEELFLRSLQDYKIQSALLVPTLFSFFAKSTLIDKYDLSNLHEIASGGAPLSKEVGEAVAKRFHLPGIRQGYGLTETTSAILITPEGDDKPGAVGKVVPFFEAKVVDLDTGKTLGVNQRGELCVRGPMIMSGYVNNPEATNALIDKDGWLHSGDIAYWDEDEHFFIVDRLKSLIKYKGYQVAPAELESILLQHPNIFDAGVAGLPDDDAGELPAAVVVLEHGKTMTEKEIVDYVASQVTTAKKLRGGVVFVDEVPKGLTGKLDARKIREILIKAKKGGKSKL

Compound | inhibition
CCOc1ccc(S(=O)(=O)Nc2nccs2)cc1 | -7.4%
Cc1cccc(OCC(=O)Nc2ccccc2F)c1 | 6.3%
COc1ccc(Cl)cc1NC(=O)Cn1nc(-c2ccc(C)cc2)n(C)c1=S | -5.1%
CNC(=O)COC(=O)c1cc(-c2ccc(OC)cc2)nc2ccccc12 | 54.2% (active)
CC(C)c1cc(NCc2ccccn2)n2c(nc3ccccc32)c1C#N | -5.4%
COc1ccccc1-n1ccnc1SCC(=O)NC(C)(C)C | -7.3%
COc1ccccc1NC(=O)COC(=O)Cc1ccc(S(=O)(=O)N2CCCCC2)s1 | -8.3%
Cc1cccc2c(=O)n3c(nc12)CCCCC3 | -5.2%
CC(=O)Oc1ccc(C(=O)Nc2nccs2)cc1 | 54.1% (active)
COC(=O)c1ccc(-c2noc(CN(Cc3ccccn3)CC3CCCO3)n2)cc1 (stereo unspecified) | 4.4%
CC(C)C(=O)OCC(=O)Nc1ccc2c(c1)CCC2 | 8.9%
CC(C)CC(=O)NC(=S)NCc1ccccc1 | -3.5%
CCCCN(C)CCNC(=O)CSCc1ccc(C)cc1 | -9.7%
COC(=O)c1nc2ccccc2s1 | -1.8%
CCc1ccc2oc(-c3ccc(N)cc3)nc2c1 | 80.7% (active)
CC(C)C(=O)Nc1cccc(C(=O)Nc2ccc3c(c2)OCO3)c1 | 33%
COc1ccc(C(=O)Nc2ccccc2C(=O)N/N=C/c2ccc(O)c(OC)c2)cc1 | 98.3% (active)
CC(=O)c1cc(-c2ccccc2)n(CCC(=O)NC2CCCCCC2)c1C | -5.1%
Cc1ccc(C(=O)N2CCCCCC2)cc1Br | -7.1%
c1ccc2sc(NN=C3CCCC3)nc2c1 | 62.8% (active)
CC(C)CNC(=O)C(=O)Nc1ccc(N(C)C)cc1 | 5.5%
O=C1c2cccnc2C(=O)N1Cc1cccs1 | -1.3%

Compound | inhibition
CCNC(=S)N1CCN(c2ncccn2)CC1 | -2.5%
C=CCNc1scc(-c2ccccc2)[n+]1CC=C | -5.9%
O=C1COc2ccc(C(=O)COC(=O)C3CC(O)CN3S(=O)(=O)c3ccc(Cl)cc3)cc2N1 (stereo unspecified) | 29.8%
Cn1cnnc1SCC(=O)NNC(=O)COc1ccc(Br)cc1 | 3.3%
CCNC(=O)CCc1nc(-c2ccc(C(C)(C)C)cc2)no1 | 52.3% (active)
CCNS(=O)(=O)c1ccc(NC(=O)c2cncc(Br)c2)cc1 | -4.2%
Cc1onc(C(=O)NCc2ccc(F)cc2)c1[N+](=O)[O-] | 8%
COc1ccc(/C=C/CN2CCCC(C(=O)c3cc(F)ccc3F)C2)cc1 (stereo unspecified) | -1.7%
Cc1ccc(-n2c(C)cc(/C=C(\C#N)C(=O)NCC3CCCO3)c2C)cc1 (stereo unspecified) | 72.2% (active)
O=C(c1cccc(F)c1)N1CCN(c2ccc([N+](=O)[O-])c3cccnc23)CC1 | -7.7%
c1csc(-c2nnc(COc3ccc4c(c3)OCO4)o2)c1 | 5.4%
CCOc1ccc(NC(=O)c2cc(C)nc3ccccc23)cc1 | -2.9%
CN(C)/C=C(/C(=O)c1ccccc1Cl)S(C)(=O)=O | -6%
N=c1c2c(-c3ccccc3)c(-c3ccccc3)n(Cc3ccccc3)c2ncn1CCCO | -2.7%
NS(=O)(=O)c1ccc(N2C(=O)C3C4CC(C(Br)C4Br)C3C2=O)cc1 (stereo unspecified) | -4.1%
NC1=NN(c2cccc(C(=O)O)c2)C(=O)C1 | -2.1%
COc1ccc(/C=C(/CC(=O)Nc2ccc(C)cc2)c2nc3ccccc3s2)cc1 | -7.9%
Brc1ccc(-c2csc(N/N=C/c3ccc4c(c3)OCO4)n2)cc1 | -0.1%
O=c1[nH]c(CN2CCOCC2)nc2cc(Cl)ccc12 | -3.5%
COc1ccccc1C(=O)Nn1c(-c2cccs2)nc2ccccc2c1=O | -0.5%
Cc1ccc(N/C=C/C(=O)c2ccccc2)cc1C | 91.4% (active)
COc1cccc2sc(NNC(=O)c3nc4ccccc4s3)nc12 | -1.8%

Compound | inhibition
COc1cccc(/C=N\NC(=O)C2=NNC(=O)C2C)c1O (stereo unspecified) | 83.5% (active)
Oc1ccc(-c2[nH]ncc2-c2nc3ccccc3s2)c(O)c1 | -7.2%
COc1ccc(-c2csc(Cc3nc(O)cs3)n2)cc1 | 4.6%
CCCc1nnc(NC(=O)c2cc(OC)cc(OC)c2)s1 | -1.1%
CCN(CC)CCNC(=O)c1ccc(NC(=O)c2c(F)cccc2Cl)cc1 | -2%
O=C(Nc1nc2ccccc2s1)c1ccc2c(c1)OCO2 | 83.9% (active)
CC(C)N(Cc1ccccc1)C(=O)COC(=O)c1cnccn1 | -3.5%
C/C(=N\Nc1nc(Nc2ccccc2)nc(N2CCOCC2)n1)c1cccs1 | 5.5%
Cc1ccc2cc3cc(C(=O)N4CCCCCC4)oc3nc2c1 | 69.5% (active)
COc1cccc(CC2(CO)CCCN(Cc3nc(-c4cccs4)oc3C)C2)c1 (stereo unspecified) | -8.7%
O=C(Cc1cccs1)Nc1nnc(C2CC2)s1 | -1.8%
O=C(Nc1ccccc1)Nc1nc2ccccc2s1 | 52.9% (active)
O=C(/C=C/c1ccc2c(c1)OCO2)NCc1cn2cc(Cl)ccc2n1 | 5.7%
CC1CCN(C(=S)c2ccc(-c3ccc(Cl)cc3Cl)o2)CC1 | 3.9%
O=C(COC(=O)C12CC3CC(CC(O)(C3)C1)C2)NC12CC3CC(CC(C3)C1)C2 | -8.6%
O=C(O)CCCCc1nc2ccccc2s1 | 6.8%
O=C(N/N=C/c1coc2ccccc2c1=O)c1cc2ccccc2o1 | -6.6%
CCN(CC)S(=O)(=O)c1cccc(C(=O)Nc2ccccc2)c1 | -4.6%
Cc1cc(C(=O)N/N=C/c2ccccc2[N+](=O)[O-])c(C)o1 | 32.2%
Cc1cc(NC(=O)CSc2nc3ccccc3n2CC(C)C)no1 | -5.3%
COc1ccccc1-c1noc(CSc2nc(C)cc(=O)[nH]2)n1 | -0.3%
CCc1ccc(N2CC(O)=C(c3nc4ccccc4c(=O)[nH]3)C2=N)cc1 | 1.7%
